Laboratory results taken from PubChem BioAssay.
The source made the active and inactive calls.

Assays:
Albumin (Bos taurus) = Albumin (Bos taurus) (UniProt P02769); assay: compounds binding labelled BSA control protein – biochemical, small-molecule microarray, Alexa647 label, 635/667 nm fluorescence, artefact control for SMM control protein annotation, profiling panel (AID 1118); details: BSA-A647 binding, fluorescence 635 nm, higher = more signal;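 also: score merges 667 nm emission intensity and signal-to-noise per printed compound spot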
[1] = probe aXIP binding to arrayed compounds – biochemical, NeuroSMM set, 635/667 nm fluorescence, primary screen (AID 1119); details: small-molecule microarray, higher = more signal, called active from +8 up or from −8 down;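 also: probe is the protein aXip251-270 applied at 1 µg/mL to compound-printed slides; binding of probe to printed compounds measured as 667 nm fluorescence plus signal to noise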
[2] = probe aNOTCH3 binding on compound microarray – biochemical, small-molecule microarray, 635/667 nm fluorescence, primary screen (AID 1120); details: higher = more signal;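 also: probe is a biotin-tagged antibody raised against NOTCH3 rather than NOTCH3 protein; score merges spot fluorescence near 667 nm with spot signal to noise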
[3] = probe aNOTCH2 binding on compound microarray – biochemical, small-molecule microarray, 635/667 nm fluorescence, primary screen (AID 1121); details: higher = more signal;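 also: score merges feature fluorescence read at 667 nm with its signal to noise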
[4] = target: Carbonic anhydrase 2 (Homo sapiens) (UniProt P00918); assay: compounds binding carbonic anhydrase 2 – biochemical, small-molecule microarray, Alexa647-labelled CAII, profiling panel (AID 1122); details: CAII-A647 binding fluorescence, higher = more signal
[5] = COS7 lysate on small-molecule microarray, probe aHis, 635 nm (AID 1123); details: COS7 cell lysate, fluorescence, higher = more signal;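 also: z-score combines 667nm fluorescence intensity with signal-to-noise per printed compound spot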
[6] = probe aLAP1 signal on lysate-treated microarray – cell lysate, small-molecule microarray, COS7 lysate, primary screen (AID 1124); details: probe aLAP1, fluorescence, higher = more signal;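 also: lysate comes from COS7 cells expressing LAP1 and is applied at 0.3 µg/mL; score merges spot fluorescence near 667 nm with signal-to-noise over triplicate slides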
Sam68 (KHDRBS1) = assay: compounds binding KHDRBS1 protein – biochemical, small-molecule microarray, 635 nm fluorescence, primary screen (AID 1125); details: higher = more signal;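 also: score merges 667 nm channel intensity with signal to noise over triplicate slides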
[7] = system: Chordin-like protein 2 (CHRDL2); assay: compounds binding chordin-like 2 – biochemical, small-molecule microarray, 635 nm fluorescence, primary screen (AID 1126); details: fluorescence 635 nm, higher = more signal;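 also: printed compound slides probed with Chrdl2 protein at 4 µg/mL for 1 h at 4 C; score merges 667 nm emission intensity with signal to noise over three replicate slides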
[8] = target: Concanavalin-A (Canavalia ensiformis) (UniProt P02866); assay: compounds binding concanavalin A lectin – biochemical, small-molecule microarray, Alexa647 label, 635 nm, artefact control for SMM control protein annotation, primary screen (AID 1127); details: ConA-A647 binding fluorescence, higher = more signal;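 also: z combines 667 nm emission intensity with signal-to-noise across three replicate slides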
[9] = compounds binding Alexa647 anti-His antibody – biochemical, small-molecule microarray, 635 nm fluorescence, artefact control for SMM control protein annotation, primary screen (AID 1128); details: higher = more signal;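 also: score merges feature fluorescence with signal-to-noise for each printed compound spot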
[10] = system: Human papillomavirus type 1a E7 protein (residues 1-88); assay: HPV1a E7 small-molecule binders, primary screen, biochemical, small-molecule microarray, residues 1-88, 635 nm (AID 1129); details: small-molecule microarray binding, fluorescence 635 nm; higher = more signal
[11] = target: Focal adhesion kinase 1 (Homo sapiens) (UniProt Q05397); assay: PTK2 protein binding on printed compound slides – biochemical, small-molecule microarray, 635/667 nm fluorescence, BSA, DTT, primary screen (AID 1130); details: 635 nm fluorescence, higher = more signal;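 also: composite of spot emission at 667 nm and signal to noise over triplicate slides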
[12] = system: Fibrinogen (Alexa647-labelled); assay: Alexa647-fibrinogen binding to printed small molecules – biochemical, small-molecule microarray, 635/667 nm fluorescence, artefact control for SMM control-protein annotation, profiling panel (AID 1131); details: fibrinogen-A647 binding fluorescence, higher = more signal;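 also: z-score merges 667 nm fluorescence with per-spot signal-to-noise over triplicate slides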
[13] = target: Follistatin (Homo sapiens) (UniProt P19883); assay: FST protein binding to printed compounds – biochemical, small-molecule microarray, 635/667 nm fluorescence, primary screen (AID 1132); details: 635 nm fluorescence, higher = more signal
[14] = target: Fibroblast growth factor 2 (Homo sapiens) (UniProt P09038); assay: basic fibroblast growth factor binding to printed compounds – biochemical, small-molecule microarray, 635/667 nm fluorescence, primary screen (AID 1133); details: FGF2, fluorescence 635/667, higher = more signal
[15] = JC-1 mitochondrial potential readout, lung cancer cells – cell-based, A549, JC-1 fluorescence, basal, 24 h, 100 nL, profiling panel (AID 1138); details: higher = more signal;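 also: A549 lung adenocarcinoma cells under basal conditions with no added stimulus; test concentration not given here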
Lefty1 = Lefty1 protein binding to printed compounds – biochemical, small-molecule microarray, 635/667 nm fluorescence, primary screen (AID 1139); details: fluorescence 635/667, higher = more signal
[16] = system: wheat germ agglutinin (Triticum aestivum), Alexa647-labelled; assay: Alexa647-WGA lectin binding to printed small molecules – biochemical, small-molecule microarray, 635/667 nm fluorescence, artefact control for SMM control-protein annotation, profiling panel (AID 1140); details: WGA-A647 binding, 635 nm fluorescence, higher = more signal;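 also: score merges 667 nm feature emission with signal to noise over triplicate slides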
[17] = target: Luciferin 4-monooxygenase (Photinus pyralis) (UniProt P08659); assay: inhibition of purified Photinus pyralis luciferase – biochemical, luminescence, purified enzyme, 2006 set, primary screen (AID 1141); details: purified firefly luciferase, SteadyGlo luminescence, 30 min; higher = more signal, called active from +8 up or from −8 down;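 also: cell-free assay with purified firefly luciferase at 100 ng per well in PBS; test concentration not given here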
Sequence of Luciferin 4-monooxygenase (Photinus pyralis) (P08659 whole entry, looked up): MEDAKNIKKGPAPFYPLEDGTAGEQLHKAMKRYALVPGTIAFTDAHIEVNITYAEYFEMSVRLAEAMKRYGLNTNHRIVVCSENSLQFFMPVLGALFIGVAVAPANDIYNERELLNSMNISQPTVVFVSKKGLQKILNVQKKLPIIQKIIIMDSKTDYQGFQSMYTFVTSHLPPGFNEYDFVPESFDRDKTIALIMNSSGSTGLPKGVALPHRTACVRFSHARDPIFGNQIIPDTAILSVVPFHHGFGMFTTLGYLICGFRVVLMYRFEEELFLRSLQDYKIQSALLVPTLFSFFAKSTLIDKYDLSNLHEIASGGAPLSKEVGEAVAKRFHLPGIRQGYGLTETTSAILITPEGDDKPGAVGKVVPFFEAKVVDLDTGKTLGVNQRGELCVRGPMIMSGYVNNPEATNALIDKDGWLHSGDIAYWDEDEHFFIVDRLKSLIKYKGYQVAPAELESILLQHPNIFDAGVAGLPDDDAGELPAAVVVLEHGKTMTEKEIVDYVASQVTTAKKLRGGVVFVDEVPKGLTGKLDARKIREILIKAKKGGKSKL

Sequence of Fibroblast growth factor 2 (Homo sapiens) (P09038 whole entry, looked up): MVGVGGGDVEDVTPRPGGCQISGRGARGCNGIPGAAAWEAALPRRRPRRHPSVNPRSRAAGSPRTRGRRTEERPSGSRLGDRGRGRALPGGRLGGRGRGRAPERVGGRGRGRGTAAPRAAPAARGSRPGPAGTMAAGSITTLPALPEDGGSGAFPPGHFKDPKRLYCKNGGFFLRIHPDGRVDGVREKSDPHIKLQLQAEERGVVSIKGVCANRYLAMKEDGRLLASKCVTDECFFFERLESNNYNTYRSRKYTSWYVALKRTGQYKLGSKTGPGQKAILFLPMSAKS
Sequence of Follistatin (Homo sapiens) (P19883 whole entry, looked up): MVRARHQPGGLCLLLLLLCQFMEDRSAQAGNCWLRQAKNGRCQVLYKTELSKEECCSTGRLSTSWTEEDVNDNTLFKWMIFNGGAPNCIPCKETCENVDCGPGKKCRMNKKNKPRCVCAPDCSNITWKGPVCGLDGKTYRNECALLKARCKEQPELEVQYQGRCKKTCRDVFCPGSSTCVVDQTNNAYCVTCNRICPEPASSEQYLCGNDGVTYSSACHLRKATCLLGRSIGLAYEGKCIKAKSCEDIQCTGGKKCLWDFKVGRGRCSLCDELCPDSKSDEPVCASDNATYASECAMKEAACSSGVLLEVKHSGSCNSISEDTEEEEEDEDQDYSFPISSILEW
Sequence of Albumin (Bos taurus) (P02769 whole entry, looked up): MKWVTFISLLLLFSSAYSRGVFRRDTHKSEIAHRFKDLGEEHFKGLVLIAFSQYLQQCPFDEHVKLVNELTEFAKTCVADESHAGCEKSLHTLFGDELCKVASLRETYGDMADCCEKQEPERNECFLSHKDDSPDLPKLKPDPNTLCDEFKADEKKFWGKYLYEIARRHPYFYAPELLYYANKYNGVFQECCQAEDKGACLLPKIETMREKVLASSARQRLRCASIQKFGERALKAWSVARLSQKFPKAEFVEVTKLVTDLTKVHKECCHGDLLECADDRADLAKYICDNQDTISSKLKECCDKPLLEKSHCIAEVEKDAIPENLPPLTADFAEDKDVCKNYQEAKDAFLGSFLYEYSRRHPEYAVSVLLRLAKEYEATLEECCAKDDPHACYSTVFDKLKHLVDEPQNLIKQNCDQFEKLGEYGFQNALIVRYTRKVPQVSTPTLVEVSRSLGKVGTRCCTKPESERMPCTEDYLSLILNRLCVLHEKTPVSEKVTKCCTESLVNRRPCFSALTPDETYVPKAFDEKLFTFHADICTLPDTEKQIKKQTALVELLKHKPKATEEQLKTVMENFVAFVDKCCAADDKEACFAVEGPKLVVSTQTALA
Sequence of Focal adhesion kinase 1 (Homo sapiens) (Q05397 whole entry, looked up): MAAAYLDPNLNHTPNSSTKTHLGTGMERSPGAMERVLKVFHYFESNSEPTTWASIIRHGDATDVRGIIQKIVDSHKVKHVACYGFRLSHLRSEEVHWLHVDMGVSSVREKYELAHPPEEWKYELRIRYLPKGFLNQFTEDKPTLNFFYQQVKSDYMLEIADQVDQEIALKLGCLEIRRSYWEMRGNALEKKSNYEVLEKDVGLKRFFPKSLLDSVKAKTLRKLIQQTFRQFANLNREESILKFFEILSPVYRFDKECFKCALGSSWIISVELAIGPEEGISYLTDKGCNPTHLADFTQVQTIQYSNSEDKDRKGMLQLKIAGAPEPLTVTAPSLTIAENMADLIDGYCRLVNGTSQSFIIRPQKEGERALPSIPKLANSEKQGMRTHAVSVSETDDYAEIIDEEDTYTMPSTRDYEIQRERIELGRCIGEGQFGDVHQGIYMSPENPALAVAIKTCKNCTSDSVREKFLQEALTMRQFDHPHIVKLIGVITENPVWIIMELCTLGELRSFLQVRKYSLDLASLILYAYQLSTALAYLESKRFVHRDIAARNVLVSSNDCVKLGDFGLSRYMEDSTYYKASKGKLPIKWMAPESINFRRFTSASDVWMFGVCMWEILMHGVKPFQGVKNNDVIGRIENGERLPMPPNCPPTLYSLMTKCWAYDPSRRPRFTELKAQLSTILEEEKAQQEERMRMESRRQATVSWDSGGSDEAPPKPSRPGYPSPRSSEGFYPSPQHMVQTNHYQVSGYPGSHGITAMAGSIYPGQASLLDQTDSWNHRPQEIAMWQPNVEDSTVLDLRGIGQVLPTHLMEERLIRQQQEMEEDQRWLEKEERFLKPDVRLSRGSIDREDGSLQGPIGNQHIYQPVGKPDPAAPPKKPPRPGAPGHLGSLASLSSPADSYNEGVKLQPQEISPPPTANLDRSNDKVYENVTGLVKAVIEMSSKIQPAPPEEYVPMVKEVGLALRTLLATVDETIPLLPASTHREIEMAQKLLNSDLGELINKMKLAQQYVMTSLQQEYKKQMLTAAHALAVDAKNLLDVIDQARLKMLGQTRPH
Sequence of Concanavalin-A (Canavalia ensiformis) (P02866 whole entry, looked up): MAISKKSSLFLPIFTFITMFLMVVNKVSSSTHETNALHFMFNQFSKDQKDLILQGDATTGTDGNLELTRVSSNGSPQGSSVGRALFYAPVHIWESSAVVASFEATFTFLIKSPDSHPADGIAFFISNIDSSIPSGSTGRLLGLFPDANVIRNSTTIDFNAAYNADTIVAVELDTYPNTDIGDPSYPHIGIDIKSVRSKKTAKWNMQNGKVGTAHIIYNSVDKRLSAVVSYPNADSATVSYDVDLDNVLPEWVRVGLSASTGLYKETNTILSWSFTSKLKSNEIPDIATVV

SMILES	composite z-score (Albumin (Bos taurus))	composite Z-score [1]	composite z-score [2]	composite z-score [3]	composite z-score [4]	composite z-score [5]	composite z-score [6]	composite z-score (Sam68 (KHDRBS1))	composite z-score [7]	composite z-score [8]	composite z-score [9]	composite z-score [10]	composite z-score [11]	composite z-score [12]	composite z-score [13]	composite z-score [14]	z-score [15]	composite z-score (Lefty1)	composite z-score [16]	z-score [17]
Cc1ccc(S[C@]2(C(=O)NCC(C)C)CC(=O)N(Cc3ccccc3Cl)[C@@H]2c2ccc(CO)cc2I)cc1	-0.253	0.0894 (inactive)	-0.179	-0.127	0.763	0.363	0.142	0.245	-0.332	-0.395	0.231	0.132	-0.47	0.137	-0.142	-0.131	-0.204	-0.7	0.231	0.272 (inactive)
CCN(CC)c1ccc(N2CC=CC34O[C@@H]5/C=C\CCC(C)OC(=O)C5[C@H]3C(=O)N(CCO)[C@@H]4C2=O)cc1 (stereo not given in full)	-0.694	0.736 (inactive)	-0.152	-0.132	0.818	1.87	0.711	0.153	-1.01	-0.242	2.08	-0.204	0.235	-1.45	-0.69	-0.734	0.431	-0.171	0.144	-0.801 (inactive)
O=C(CS)NCCCCCCNC(=O)[C@@H]1C[C@@H]2C(=O)N3CCC[C@H]3C(=O)N2[C@@H]1c1cccc(OCCO)c1	0.848	-0.19 (inactive)	-0.225	0.0063	0.635	2.81	-0.0386	1.3	0.454	1.1	0.824	1.13	0.459	0.642	1.1	1.59	0.503	0.361	0.832	-0.681 (inactive)
Cc1ccc(S[C@]2(C(=O)NCc3ccccc3)CC(=O)N(C(C)C)[C@@H]2c2ccc(CO)cc2I)cc1	0.838	0.46 (inactive)	-0.221	-0.0268	0.304	2.56	0.704	-0.29	-1.59	-1.29	0.257	-0.0754	-0.19	-0.956	-0.289	-1.04	-0.224	-1.17	-0.0961	0.667 (inactive)
C=CCN1Cc2ccccc2C[C@@]2(N=C(c3ccc(OCCCO)cc3)O[C@H]2c2ccccc2)C1=O	0.247	0.667 (inactive)	0.106	-0.0148	0.577	3.06	0.326	1.3	0.185	1.14	0.69	1.24	0.649	0.801	0.749	0.955	0.943	0.0744	0.98	-0.668 (inactive)
COCCOC(=O)N1C(=O)[C@@]2(c3ccccc31)[C@H](c1ccc(OCCO)cc1)N1[C@H](c3ccccc3)[C@H](c3ccccc3)OC(=O)[C@H]1[C@@H]2C(=O)Nc1nc2ccccc2s1	0.903	0.171 (inactive)	-0.0059	-0.0089	0.55	2.74	0.676	1.3	0.232	1.17	1.6	1.2	0.72	0.942	1.24	1.05	-2.22	0.518	0.433	-2.98 (inactive)
COCCCNC(=O)[C@@]1(Sc2ccc(C)cc2)CC(=O)N(Cc2cc(C(F)(F)F)cc(C(F)(F)F)c2)[C@@H]1c1ccc(CO)cc1	0.734	1.14 (inactive)	0.0562	-0.0136	0.703	2.41	1.1	1.21	0.749	0.715	1.79	0.566	0.813	0.248	1.06	0.686	0.727	1.25	-0.271	-0.363 (inactive)
C[N+](C)(C)CCCC[C@@H]1NC(=O)[C@@H]2C[C@H](C(=O)O)[C@H](c3ccc(O)cc3)N2C1=O	0.594	-0.238 (inactive)	-0.223	-0.0798	0.381	-0.555	-0.534	-2.19	-0.827	0.0317	-0.613	-1.65	-0.975	-1.21	-0.493	-0.27	-0.264	0.0501	0.213	-0.516 (inactive)
COc1cc(CO)cc(I)c1O[C@H]1C=C(C(=O)NCCO)C[C@@H](NCc2ccccc2F)[C@@H]1O	0.162	0.235 (inactive)	0.0979	-0.179	0.218	0.558	0.303	1.02	0.486	0.746	0.271	1.17	0.0691	0.124	0.347	0.974	1.72	1.19	0.278	-0.0791 (inactive)
COCCCNC(=O)[C@]1(Cc2ccccc2CN=[N+]=[N-])N=C(c2ccc(OCCCO)cc2)O[C@@H]1c1ccccc1	0.867	-0.337 (inactive)	0.289	-0.0633	0.548	1.91	0.785	0.997	-0.474	1	2.83	1.19	0.306	0.985	0.547	-0.0864	1.06	0.0167	0.643	0.505 (inactive)
